Inconclusive results are not listed. This is one part of the list. A call without a number means that no potency is given here. Activity calls are given as the source filed them. Unless noted, calls come from the whole dose curve; as a rule, active = well fitted curve in the direction sought with a large enough effect; inconclusive = small, poorly fitted or top-dose-only effect, or another doubt; inactive = no such curve, though single readings can be large; an effect the other way counts as inactive or inconclusive.
Key:
[1] = biological target: Ferritin light chain (Equus caballus) (UniProt P02791); experiment: qHTS Validation Assay for Identification of Novel General Anesthetics (AID 2323); note: series mostly up to about 77 µM
Sequence of Ferritin light chain (Equus caballus) (P02791 2-175 limits assumed): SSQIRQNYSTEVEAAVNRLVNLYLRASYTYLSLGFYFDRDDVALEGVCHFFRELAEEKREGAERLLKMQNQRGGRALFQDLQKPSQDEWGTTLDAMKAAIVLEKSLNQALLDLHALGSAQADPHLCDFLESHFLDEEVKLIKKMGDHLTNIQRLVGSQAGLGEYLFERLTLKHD
Summary of the method: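 Apoferritin from horse spleen (10 uM) was mixed with 1-aminoanthracene at 50% saturation in PBS, then compounds were added. After 10 min at room temperature, fluorescence was read (ex 380 nm, em 535 nm) and normalized to free-probe and complex controls.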

[2] = biological target: ATP-dependent DNA helicase Q1 (Homo sapiens) (UniProt P46063); experiment: qHTS Validation Assay for Inhibitors of RecQ-Like Dna Helicase 1 (RECQ1) (AID 2353); note: potency is the fitted concentration of half-maximal effect
Summary of the method: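 50 nM RECQ1T1 preincubated 15 min with compound in Tris pH 8.0 buffer with MgCl2, DTT, Tween-20 and 2.5 ug/ml poly(dI-dC); started with 200 nM TAMRA/BHQ-2 forked duplex and 2 mM ATP. Unwinding read as fluorescence (525/598 nm), two reads 2 h apart.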

[3] = biological target: RecQ-like DNA helicase BLM (Homo sapiens) (UniProt P54132); experiment: qHTS Validation Assay for Inhibitors of Bloom's syndrome helicase (BLM) (AID 2364); note: potency is the fitted concentration of half-maximal effect
Sequence of RecQ-like DNA helicase BLM (Homo sapiens) (P54132 whole entry, looked up): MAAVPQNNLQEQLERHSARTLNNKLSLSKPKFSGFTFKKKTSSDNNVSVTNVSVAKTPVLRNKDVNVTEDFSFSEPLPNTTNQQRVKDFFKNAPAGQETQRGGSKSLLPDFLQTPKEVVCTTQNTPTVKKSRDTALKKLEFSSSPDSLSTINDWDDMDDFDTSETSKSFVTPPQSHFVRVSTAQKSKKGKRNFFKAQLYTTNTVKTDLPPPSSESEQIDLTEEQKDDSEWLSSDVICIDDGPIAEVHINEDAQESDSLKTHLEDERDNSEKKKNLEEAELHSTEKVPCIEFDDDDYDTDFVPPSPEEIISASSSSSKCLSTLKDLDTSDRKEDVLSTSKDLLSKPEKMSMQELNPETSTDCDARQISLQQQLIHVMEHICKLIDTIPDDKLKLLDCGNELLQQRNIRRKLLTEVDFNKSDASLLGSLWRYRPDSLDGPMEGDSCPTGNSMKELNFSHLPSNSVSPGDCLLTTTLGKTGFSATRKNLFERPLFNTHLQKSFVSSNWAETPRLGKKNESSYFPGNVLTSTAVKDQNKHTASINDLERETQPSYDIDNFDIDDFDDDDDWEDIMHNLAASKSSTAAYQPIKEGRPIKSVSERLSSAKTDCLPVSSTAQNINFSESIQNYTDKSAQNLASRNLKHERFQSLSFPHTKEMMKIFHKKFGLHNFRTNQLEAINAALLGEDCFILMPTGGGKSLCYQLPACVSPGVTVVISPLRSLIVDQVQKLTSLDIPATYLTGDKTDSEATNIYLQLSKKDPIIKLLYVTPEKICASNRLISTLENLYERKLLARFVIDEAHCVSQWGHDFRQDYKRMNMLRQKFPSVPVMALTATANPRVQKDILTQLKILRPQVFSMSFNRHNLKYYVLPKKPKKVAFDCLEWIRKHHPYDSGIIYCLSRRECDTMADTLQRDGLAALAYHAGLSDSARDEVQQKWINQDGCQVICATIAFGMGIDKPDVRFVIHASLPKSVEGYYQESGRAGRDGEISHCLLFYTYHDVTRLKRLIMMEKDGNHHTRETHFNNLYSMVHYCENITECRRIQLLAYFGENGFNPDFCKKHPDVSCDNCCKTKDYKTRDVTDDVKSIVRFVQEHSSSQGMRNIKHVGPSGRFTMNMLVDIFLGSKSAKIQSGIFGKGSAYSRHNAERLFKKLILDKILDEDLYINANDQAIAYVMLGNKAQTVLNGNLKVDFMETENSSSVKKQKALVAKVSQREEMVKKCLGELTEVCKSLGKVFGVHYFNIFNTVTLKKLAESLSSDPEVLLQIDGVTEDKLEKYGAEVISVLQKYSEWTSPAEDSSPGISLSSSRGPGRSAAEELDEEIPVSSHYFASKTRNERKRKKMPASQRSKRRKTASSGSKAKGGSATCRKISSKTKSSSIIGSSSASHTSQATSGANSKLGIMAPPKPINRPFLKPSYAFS
Summary of the method: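 50 nM BLM preincubated 15 min at room temperature with compound in pH 8.0 Tris buffer containing 2.5 ug/ml poly(dI-dC); started with 200 nM TAMRA/BHQ-2 forked duplex and 2 mM ATP (final). Unwinding read as TAMRA fluorescence increase, two reads 2 h apart.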

[4] = Cytometric Cell-Based qHTS for Inhibitors of the mTORC1 Signaling Pathway in MEF (Tsc2-/-, p53-/-) Cells (AID 2660);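 note: percent of cells above a phospho-rpS6 to PI ratio cutoff in each well; series mostly up to about 38 µM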
Summary of the method: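 Readout: Alexa-488 phospho-rpS6 (Ser235/236) intensity divided by PI intensity, thresholded against 7.5 nM rapamycin wells and reported as % positive cells. PI cell count served as the viability measure. Compound exposure was 24 hrs at 37 degree Celsius.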

[5] = High Content Imaging Cell-Based qHTS for Inhibitors of the mTORC1 Signaling Pathway in MEF (Tsc2-/-, p53-/-) Cells (AID 2666);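 note: percent of cells scored positive for phospho-rpS6 Ser235/236 immunostaining by imaging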; note: potency is the fitted concentration of half-maximal effect
Summary of the method: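 Phospho-rpS6 (Ser235/236) immunofluorescence, normalized and scored as % positive cells using rapamycin and DMSO controls, was read in empty-vector Tsc2-/-, p53-/- MEFs after 24 h compound exposure at 37 C; propidium iodide counted cells.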

[6] = High Content Imaging Cell-Based qHTS for Inhibitors of the mTORC1 Signaling Pathway in MEF Cells (AID 2667); note: potency is the fitted concentration of half-maximal effect
Summary of the method: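 WT MEFs (Tsc2-/-, p53-/- re-expressing Tsc2), in DMEM + 10% FBS, were treated with compound for 24 h at 37 C. Cells were then fixed and stained for phospho-rpS6 Ser235/236 with propidium iodide as cell count. Values are % positive cells, with thresholds set against rapamycin-treated cells.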

[7] = Validation screen for inhibitors of Lassa infection (AID 463096; calls by dose curve; note: potency is the fitted concentration of half-maximal effect)
[8] = Validation screen for small molecules that induce DNA re-replication in MCF 10A normal breast cells (AID 463097); note: nearly all actives have a fitted effect of over 60% in size; note: potency is the fitted concentration of half-maximal effect
Summary of the method: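 DNA re-replication was detected as a rise in nuclei with elevated Hoechst fluorescence after a 48 hr compound exposure of MCF 10A cells at 37 C.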

[9] = biological target: Ubiquitin carboxyl-terminal hydrolase 2 (Homo sapiens) (UniProt O75604); experiment: qHTS Validation Assay for Inhibitors of Ubiquitin-specific Protease USP2a Using CHOP2 as the Reporter (AID 463106)
Sequence of Ubiquitin carboxyl-terminal hydrolase 2 (Homo sapiens) (O75604 whole entry, looked up): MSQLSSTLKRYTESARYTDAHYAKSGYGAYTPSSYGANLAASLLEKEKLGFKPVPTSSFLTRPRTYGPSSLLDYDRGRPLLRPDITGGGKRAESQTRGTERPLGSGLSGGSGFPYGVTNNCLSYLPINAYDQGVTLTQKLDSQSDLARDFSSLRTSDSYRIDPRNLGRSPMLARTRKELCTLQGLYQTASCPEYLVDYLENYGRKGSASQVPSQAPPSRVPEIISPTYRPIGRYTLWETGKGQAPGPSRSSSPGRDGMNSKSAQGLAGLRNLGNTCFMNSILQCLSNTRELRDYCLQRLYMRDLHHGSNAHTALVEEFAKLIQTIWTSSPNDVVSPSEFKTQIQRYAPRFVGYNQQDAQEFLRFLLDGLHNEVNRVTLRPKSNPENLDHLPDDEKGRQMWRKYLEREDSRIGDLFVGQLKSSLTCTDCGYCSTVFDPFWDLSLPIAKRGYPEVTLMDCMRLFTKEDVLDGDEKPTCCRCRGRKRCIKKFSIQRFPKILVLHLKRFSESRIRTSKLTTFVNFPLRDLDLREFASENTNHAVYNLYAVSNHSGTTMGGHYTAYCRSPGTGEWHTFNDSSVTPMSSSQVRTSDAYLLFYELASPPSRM
Summary of the method: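 USP2 core (10 nM final) was preincubated with compound 30 min at RT in pH 8.0 Tris/CaCl2/beta-ME/CHAPS buffer. Ub-CHOP2 and reporter substrate (25 nM final each) were then added, with fluorescence (Ex 485/Em 531) read after 60 min. Data were normalized to NEM full inhibition and fitted to concentration-response curves.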

[10] = biological target: DNA polymerase III PolC-type (Bacillus subtilis (strain 168)) (UniProt P13267); experiment: qHTS Validation Assay for the Inhibitors of DNA Replication in Gram-Positive Bacteria (AID 485295); note: potency is the fitted concentration of half-maximal effect
Sequence of DNA polymerase III PolC-type (Bacillus subtilis (strain 168)) (P13267 whole entry, looked up): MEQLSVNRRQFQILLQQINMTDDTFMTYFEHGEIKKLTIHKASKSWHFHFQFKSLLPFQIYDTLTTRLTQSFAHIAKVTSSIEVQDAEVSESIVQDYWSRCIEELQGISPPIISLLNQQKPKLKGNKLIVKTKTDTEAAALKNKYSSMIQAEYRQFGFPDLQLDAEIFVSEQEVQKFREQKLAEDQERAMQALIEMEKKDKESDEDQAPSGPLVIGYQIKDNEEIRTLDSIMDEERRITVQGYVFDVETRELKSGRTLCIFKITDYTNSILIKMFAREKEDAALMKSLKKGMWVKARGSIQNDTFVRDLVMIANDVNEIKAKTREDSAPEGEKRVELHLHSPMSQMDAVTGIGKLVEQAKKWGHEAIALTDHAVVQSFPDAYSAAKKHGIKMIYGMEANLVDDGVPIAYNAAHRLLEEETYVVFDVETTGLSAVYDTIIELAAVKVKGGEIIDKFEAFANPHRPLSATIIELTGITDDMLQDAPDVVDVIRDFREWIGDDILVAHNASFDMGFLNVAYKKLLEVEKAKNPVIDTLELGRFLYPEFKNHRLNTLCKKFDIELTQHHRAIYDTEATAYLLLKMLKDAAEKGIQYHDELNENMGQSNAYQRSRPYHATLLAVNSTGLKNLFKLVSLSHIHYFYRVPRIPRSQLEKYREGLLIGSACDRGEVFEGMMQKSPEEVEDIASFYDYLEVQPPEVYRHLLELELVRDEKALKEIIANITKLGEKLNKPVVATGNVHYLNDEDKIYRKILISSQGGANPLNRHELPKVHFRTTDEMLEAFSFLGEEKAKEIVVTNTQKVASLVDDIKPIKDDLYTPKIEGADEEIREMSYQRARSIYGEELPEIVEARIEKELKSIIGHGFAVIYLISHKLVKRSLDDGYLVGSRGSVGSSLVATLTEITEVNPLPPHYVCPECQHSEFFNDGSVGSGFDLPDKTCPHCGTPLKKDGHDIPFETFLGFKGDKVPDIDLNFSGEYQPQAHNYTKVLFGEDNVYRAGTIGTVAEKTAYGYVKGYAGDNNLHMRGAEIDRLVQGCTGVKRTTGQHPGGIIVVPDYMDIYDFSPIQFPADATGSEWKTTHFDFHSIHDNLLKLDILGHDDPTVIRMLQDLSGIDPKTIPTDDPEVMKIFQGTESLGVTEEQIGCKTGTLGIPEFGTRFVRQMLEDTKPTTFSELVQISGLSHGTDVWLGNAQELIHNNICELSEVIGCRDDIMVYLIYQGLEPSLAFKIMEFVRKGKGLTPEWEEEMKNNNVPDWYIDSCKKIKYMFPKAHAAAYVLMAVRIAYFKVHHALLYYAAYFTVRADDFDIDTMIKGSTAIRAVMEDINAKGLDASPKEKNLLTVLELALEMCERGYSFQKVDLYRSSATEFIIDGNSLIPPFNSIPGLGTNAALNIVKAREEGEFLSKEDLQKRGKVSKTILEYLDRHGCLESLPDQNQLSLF
Summary of the method: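 Primed replication of single-stranded M13Gori by a four-protein B. subtilis holoenzyme is measured at room temperature. Double-stranded product is quantified by PicoGreen fluorescence after an EDTA stop; inhibition is scaled between DMSO and EDTA controls.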

[11] = biological target: Tumor susceptibility gene 101 protein (Homo sapiens) (UniProt Q99816); experiment: qHTS Validation Assay for Iinhibitors of HIV-1 Budding by Blocking the Interaction of PTAP/TSG101 (AID 485342; calls by dose curve)
Sequence of Tumor susceptibility gene 101 protein (Homo sapiens) (Q99816 whole entry, looked up, the tested form may be a part): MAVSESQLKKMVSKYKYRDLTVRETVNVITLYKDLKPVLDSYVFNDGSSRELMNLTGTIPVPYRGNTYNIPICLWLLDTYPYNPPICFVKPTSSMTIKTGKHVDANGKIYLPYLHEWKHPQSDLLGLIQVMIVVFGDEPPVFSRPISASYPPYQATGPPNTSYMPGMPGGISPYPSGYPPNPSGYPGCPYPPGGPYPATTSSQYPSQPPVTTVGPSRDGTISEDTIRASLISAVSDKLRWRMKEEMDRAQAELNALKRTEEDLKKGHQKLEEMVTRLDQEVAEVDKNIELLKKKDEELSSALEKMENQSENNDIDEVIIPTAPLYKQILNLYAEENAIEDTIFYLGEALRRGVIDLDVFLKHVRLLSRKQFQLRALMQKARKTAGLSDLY
Summary of the method: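 Fluorescence anisotropy measured PTAP-Tsg101 interaction. Final concentrations were 10 uM protein domain and 50 nM labeled peptide, equilibrated 20 min at room temperature.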

[12] = qHTS Validation Assay to Find Inhibitors of Chronic Active B-Cell Receptor Signaling (AID 485345; active = well fitted curve in the direction sought with a large enough effect in the main read-out, with a control signal flat, not every such curve was filed as active)
Summary of the method: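 TMD8 ABC-DLBCL cells stably carrying doxycycline-inducible IkappaBalpha–green luciferase fusion plus unfused red luciferase; compounds 46 uM to 3 nM, 4 h at 37C with doxycycline. Corrected green/red luminescence ratio normalized to 10 uM MG-132 and basal cell wells; curves fitted.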

[13] = biological target: Beta-2 adrenergic receptor (Homo sapiens) (UniProt P07550); experiment: qHTS validation assay of beta-arrestin-biased ligands of beta2-adrenergic receptor (AID 485366)
Sequence of Beta-2 adrenergic receptor (Homo sapiens) (P07550 whole entry, looked up): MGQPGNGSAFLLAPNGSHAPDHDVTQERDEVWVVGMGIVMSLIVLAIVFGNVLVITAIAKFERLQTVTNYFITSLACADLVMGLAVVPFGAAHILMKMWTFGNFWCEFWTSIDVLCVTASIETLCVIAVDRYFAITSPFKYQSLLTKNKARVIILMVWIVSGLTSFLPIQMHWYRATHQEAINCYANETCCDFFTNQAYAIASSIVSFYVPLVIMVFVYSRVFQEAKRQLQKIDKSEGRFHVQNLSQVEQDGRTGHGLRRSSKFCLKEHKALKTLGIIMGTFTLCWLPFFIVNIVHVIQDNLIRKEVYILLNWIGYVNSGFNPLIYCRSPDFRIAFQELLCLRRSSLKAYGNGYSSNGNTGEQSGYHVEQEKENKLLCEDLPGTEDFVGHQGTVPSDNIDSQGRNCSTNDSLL
Summary of the method: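 Tango cells (recombinant beta2-AR with recombinant beta-arrestin; recruitment releases tTA driving luciferase) were treated with compounds titrated up to 46 microM for 18 hr at 37 degrees C. Luminescence gave %Activity, and concentration-response curves were curve-classified.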

[14] = biological target: ATP-dependent 6-phosphofructokinase (Trypanosoma brucei brucei) (UniProt O15648); experiment: qHTS Validation Assay to Find Inhibitors of T. brucei phosphofructokinase (AID 485368); note: potency is the fitted concentration of half-maximal effect
Sequence of ATP-dependent 6-phosphofructokinase (Trypanosoma brucei brucei) (O15648 whole entry, looked up): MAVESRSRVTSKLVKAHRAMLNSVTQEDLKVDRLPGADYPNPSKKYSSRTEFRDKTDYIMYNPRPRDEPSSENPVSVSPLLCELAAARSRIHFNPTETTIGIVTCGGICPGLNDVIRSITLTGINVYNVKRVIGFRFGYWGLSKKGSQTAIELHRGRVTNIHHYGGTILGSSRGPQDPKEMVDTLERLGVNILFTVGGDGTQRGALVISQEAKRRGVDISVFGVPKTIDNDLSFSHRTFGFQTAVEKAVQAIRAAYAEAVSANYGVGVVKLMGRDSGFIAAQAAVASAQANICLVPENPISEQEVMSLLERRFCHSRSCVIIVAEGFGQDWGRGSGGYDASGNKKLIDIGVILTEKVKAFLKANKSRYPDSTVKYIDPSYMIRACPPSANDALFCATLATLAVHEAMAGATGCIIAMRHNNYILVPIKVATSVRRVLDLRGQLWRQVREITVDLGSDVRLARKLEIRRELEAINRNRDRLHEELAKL
Summary of the method: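 Compounds (up to 57 uM, titration series) were pinned into substrate buffer, then 1.25 nM PFK added; after 45 min at room temperature, ADP product was quantified by ADP-Glo luminescence and concentration-response curves fitted.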

[15] = Quantitative high throughput screen for delayed death inhibitors of the malarial parasite plastid, 96 hour incubation (AID 488745); note: nearly all actives have a fitted effect of over 70% in size; note: potency is the fitted concentration of half-maximal effect
Summary of the method: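 Infected erythrocytes were added to compound in Albumax-supplemented RPMI 1640 at 0.1% parasitemia and 2% hematocrit (final), incubated 96 h at 37 C under 5% CO2, then luciferase reagent was added and luminescence measured.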

[16] = Quantitative high throughput screen for delayed death inhibitors of the malarial parasite plastid, 48 hour incubation (AID 488752); note: nearly all actives have a fitted effect of over 65% in size; note: potency is the fitted concentration of half-maximal effect
Summary of the method: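 Readout is firefly luciferase luminescence from a reporter integrated into the parasite genome, with lower signal taken as inhibited growth. Infected red cells (0.1% parasitemia, 2% hematocrit final) are cultured with compound for one 48 h cycle at 37 C.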

[17] = Cytometry Cell-Based qHTS for Inhibitors of the mTORC1 Signaling Pathway in MEF cells (AID 2668);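 note: Tsc2-/- p53-/- mouse embryonic fibroblasts stably re-expressing wild-type Tsc2; percent cells positive for phospho-rpS6 Ser235/236 relative to propidium iodide stain; series mostly up to about 38 µM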
Summary of the method: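 Pathway inhibition in WT Tsc2-rescued Tsc2-/-, p53-/- MEFs is measured as the Alexa-488 phospho-rpS6 to propidium iodide intensity ratio after 24 hrs of compound at 37 degree Celsius. PI-stained cell number gives viability.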

[18] = qHTS Assay for Identification of Small Molecule Inducers of Hypoxia Response (AID 2120; active = well fitted curve in the direction sought with a large enough effect in the signal ratio, with a control signal flat, not every such curve was filed as active; the % refers to the signal ratio)
Summary of the method: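 ME-180 HRE-bla cells plated in Opti-MEM/0.5% dialyzed FBS, rested 4-5 h, then dosed with compound titrations by pin tool. After 17 h at 37 degrees C, CCF4 dye loaded 2.5 h at RT; 460/530 nm ratio gave %Activity and AC50.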

[19] = biological target: Endonuclease 4 (Escherichia coli (strain K12)) (UniProt P0A6C1); experiment: Counterscreen for APE1 Inhibitors: qHTS Assay for Inhibitors of Endonuclease IV (AID 2565)
Summary of the method: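 E. coli EndoIV at 2 nM final, preincubated 15 min at room temperature with compound, then 50 nM TAMRA/BHQ-2 THF abasic-site duplex added. Buffer: 50 mM Tris-HCl pH 7.5, 50 mM NaCl, 2 mM MgCl2, 1 mM DTT, 0.01% Tween-20. Kinetic fluorescence increase, third minus first read.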

SMILES | outcome [1] | Potency [2] | Potency [3] | Potency [4] | Potency [5] | Potency [6] | Potency [7] | Potency [8] | Potency [9] | Potency [10] | outcome [11] | Potency [12] | outcome [13] | Potency [14] | Potency [15] | Potency [16] | Potency [17] | outcome [18] | outcome [19]
COc1cc(CC(C)N)c(OC)cc1I (stereo not given) | inactive | inactive | inactive | inactive | inactive | inactive | inactive | inactive | inactive | inactive | inactive | inactive | inactive | inactive | inactive | inactive | – | – | –
CCOC(=O)c1ncn2c1[C@@H]1CCCN1C(=O)c1cc(OC)ccc1-2 | inactive | inactive | inactive | inactive | inactive | inactive | inactive | inactive | inactive | inactive | inactive | – | inactive | inactive | inactive | inactive | inactive | – | –
C[C@H]1CCC[C@H](O)CCCCCc2cc(O)cc(O)c2C(=O)O1 | – | – | – | – | – | – | – | – | – | – | – | – | – | – | – | – | – | inactive | –
c1ccc2c(c1)[I+]c1ccccc1-2 | inactive | inactive | inactive | – | 3.29 µM (active) | 0.0585 µM (active) | 0.251 µM (active) | 6.31 µM (active) | inactive | inactive | inactive | – | inactive | inactive | 0.131 µM (active) | 0.147 µM (active) | – | – | inactive
C[N+]1(C)CCOC(O)(c2ccc(-c3ccc(C4(O)C[N+](C)(C)CCO4)cc3)cc2)C1 (stereo not given) | inactive | inactive | inactive | inactive | inactive | inactive | inactive | inactive | inactive | inactive | – | – | inactive | – | inactive | – | inactive | – | –
CCCN(CCC)CCc1c[nH]c2ccc(C(N)=O)cc12 | inactive | inactive | inactive | inactive | inactive | inactive | – | inactive | inactive | inactive | inactive | inactive | inactive | inactive | inactive | inactive | inactive | – | –
CCCCCCCCOC(=O)c1ccccc1C(=O)OCCCCCCCC | – | – | – | – | – | – | – | – | – | – | – | – | – | – | – | – | – | inactive | –
O=[N+]([O-])c1ccccc1 | – | – | – | – | – | – | – | – | – | – | – | – | – | – | – | – | – | inactive | –
CN(N=O)c1cc(O)ccc1O | inactive | 7.94 µM (active) | 28.2 µM (active) | – | – | inactive | inactive | inactive | inactive | 23.8 µM (active) | inactive | – | inactive | 7.57 µM (active) | – | inactive | – | – | –
Cc1sc2ccccc2c1CC1=NCCN1 | inactive | inactive | inactive | – | inactive | inactive | inactive | inactive | inactive | inactive | inactive | inactive | inactive | inactive | inactive | inactive | inactive | – | –
CO[C@H]1CC=C2CCN3CCC4=C(CC(=O)OC4)[C@]23C1 | inactive | inactive | – | inactive | inactive | inactive | inactive | inactive | inactive | inactive | inactive | – | inactive | inactive | inactive | – | inactive | – | –
C[N+](C)(C)CC#CCN1CCCC1=O | inactive | inactive | inactive | inactive | inactive | inactive | inactive | inactive | inactive | inactive | – | – | inactive | inactive | inactive | inactive | – | – | –
c1ccc2c(N3CCNCC3)cccc2c1 | inactive | inactive | inactive | inactive | inactive | inactive | inactive | inactive | inactive | inactive | inactive | – | inactive | inactive | inactive | inactive | – | – | –
OCc1cnc[nH]1 | inactive | inactive | inactive | inactive | inactive | inactive | inactive | inactive | inactive | inactive | – | inactive | inactive | – | – | – | – | – | –
COc1ccc2c(c1)[C@@]13CCCC[C@H]1[C@@H](C2)NCC3 | inactive | inactive | inactive | inactive | inactive | inactive | – | inactive | inactive | inactive | – | – | inactive | inactive | inactive | – | – | – | –
NC(=O)COc1c(F)cc(SCCNS(=O)(=O)c2ccccc2)cc1F | inactive | inactive | inactive | – | inactive | inactive | inactive | inactive | inactive | inactive | inactive | – | inactive | – | inactive | inactive | – | – | –
Oc1ccc2c3c1O[C@H]1c4[nH]c5ccccc5c4C[C@@]4(O)C(C2)N(CC2CC2)CCC314 (stereo not given in full) | inactive | inactive | inactive | – | inactive | – | 11.2 µM (active) | inactive | inactive | inactive | inactive | – | inactive | inactive | – | – | – | – | –
NCC(O)c1cc(O)c(O)cc1F (stereo not given) | inactive | inactive | – | inactive | inactive | inactive | inactive | inactive | inactive | inactive | inactive | inactive | inactive | 4.78 µM (active) | inactive | inactive | inactive | – | –
CCn1cnc2c(Nc3cccc(Cl)c3)nc(N[C@@H]3CCCC[C@@H]3N)nc21 | inactive | inactive | inactive | – | 18.5 µM (active) | – | – | 3.55 µM (active) | inactive | inactive | inactive | – | inactive | inactive | 0.208 µM (active) | 5.86 µM (active) | – | – | –
CC(N)Cc1c[nH]c2ccc(OCc3cccs3)cc12 (stereo not given) | inactive | inactive | inactive | inactive | inactive | 13.1 µM (active) | inactive | inactive | inactive | inactive | inactive | – | inactive | inactive | – | inactive | – | – | –

Reference: PubChem BioAssay (NCATS)
